Usually Inhibition stands for the percentage by which the read-out fell short of the control. A lower Inhibition goes with little suppression.

Each structure is given as a SMILES string. Values joined by “and” are separate entries in the source; they are usually repeats but may differ in a detail not shown here. Identical values can stand only once.

For the assay, the system named is Plasmodium falciparum. As to the kind of experiment: GSK_TCMDC: Inhibition of Plasmodium falciparum Dd2 in whole red blood cells, using parasite LDH activity as an index of growth. Test compounds present at 2uM. The format is functional.
`Br.CCOC(=O)c1ccc(CC(C)NCC(O)c2cccc(C(F)(F)F)c2)cc1` (centres undefined): the Inhibition was determined as 98%. In turn, `C/C=C1\CN2CC[C@H]1C[C@@H]2[C@@H](O)c1ccnc2ccc(O)cc12` showed an Inhibition of 0%. Regarding `COc1ccc(CC(C)NCC(O)c2cccc(C(F)(F)F)c2)cc1` (centres undefined), the Inhibition was found to be 94%. Then `Cc1[nH]c2ccccc2c1C1=CCN(CC2CC2C(=O)c2ccccc2)CC1` (centres undefined), with 88%. As for `COc1cc2nc(N(C)C3CCN(Cc4ccccc4)CC3)nc(N)c2cc1OC`, the figure is 93%; as for `CNC(=O)c1ccc2[nH]cc(C3CCN(CC4CCC(NC(=O)/C=C/c5ccc(Cl)c(Cl)c5)CC4)CC3)c2c1` (centres undefined), 90%.

`Cc1cc2cc(CNCCc3ccccc3Br)ccc2nc1N.Cl` registered an Inhibition of 91%. As for `c1ccc(C(OCCC2CCN(Cc3cccc4cccnc34)CC2)c2ccccc2)cc1`, the figure is 99%; as for `C=C[C@H]1CN2CC[C@H]1C[C@H]2[C@H](OS(=O)(=O)O)c1ccnc2ccccc12`, 15%.

`CC1(CCCCN2CC=C(c3c[nH]c4ccccc34)CC2)C(=O)Nc2ccccc21` (centres undefined) yielded an Inhibition of 90%.

For `Cc1cccc(C(=O)Nc2ccnc(N(C)C3CCN(CC(C)C)CC3)c2)c1.O=C(O)C(F)(F)F`, the Inhibition is given as 6%.

Compound `Cc1ccc2c(C3=CCN(CCCCC4(C)C(=O)Nc5ccccc54)CC3)c(C)[nH]c2c1` (centres undefined) returned an Inhibition of 91%. For `Cl.c1ccc2c(NCCCCCCCCCNc3c4ccccc4nc4ccccc34)c3ccccc3nc2c1`, the Inhibition came to 95%.

For the compound `COC(=O)c1ccc(CC(C)NCC(O)c2cccc(C(F)(F)F)c2)cc1` (centres undefined), the Inhibition was 73% and 87%. Regarding `Cc1ccc(/C=C/C(=O)NC2CCC(CN3CCC(c4c[nH]c5ccccc45)CC3)CC2)cc1` (centres undefined), the Inhibition is 66% and 69%. The compound `CNCC(O)c1cc(Cl)c(Cl)cc1C.Cl` (centres undefined) returned an Inhibition of 88%. `COCCNCc1cccc(-c2ccc(CN(C(=O)Nc3ccccc3)C3CCN(Cc4ccccc4)CC3)cc2)c1.O=C(O)C(F)(F)F` displayed an Inhibition of 45%. `CC(=O)Nc1ccc(CN2CCC(N(C)c3cc(NC(=O)c4cccs4)ccn3)CC2)cc1.O=C(O)C(F)(F)F` registered an Inhibition of 43%. `CC[C@H]1CN2CC[C@@H]1C[C@@H]2[C@@H](O)c1cc(-c2ccc(F)cc2)nc2ccc(OC)cc12.Cl` showed an Inhibition of 64%.

The compound `COCCNCc1cccc(-c2ccc(CN(C(=O)NC3CCCCC3)C3CCN(Cc4ccccc4)CC3)cc2)c1.O=C(O)C(F)(F)F` showed an Inhibition of 31%.

With `CC1(C)CCCN(C(=O)Cc2ccc3c(c2)CCCC3)C1CN1CC=CC1.Cl` (centres undefined), the Inhibition is on record as 1%. Take `CC[C@H]1CN2CC[C@H]1C[C@@H]2[C@@H](O)c1ccnc2ccc(OC)cc12.Cl`: the Inhibition was found to be 95%. Regarding `CC[C@H]1CN2CC[C@H]1C[C@H]2[C@H](O)c1cc(/C=C/c2ccc(F)cc2)nc2ccc(OC)cc12.Cl`, the Inhibition turned out to be 99%. As for `Cc1cccc2[nH]cc(C3CCN(CC4CCC(NC(=O)/C=C/c5ccc(Cl)c(Cl)c5)CC4)CC3)c12.Cl` (centres undefined), the Inhibition worked out at 97%.

The record behind these values is ChEMBL document CHEMBL1157539, “Thousands of chemical starting points for antimalarial lead identification” (Nature, 2010).
